Test system: T1, VPS34
T1 construct: gene PIK3C3
Settings: concentration: 1 μM, replicates: in singlicate; n = 1
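Also: KINOMEscan kinase panel screen.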

Row | SMILES | %Inh
1 | COc1cc(Nc2nccc(N3CCC(NC(=O)C4COc5ccccc5O4)C3)n2)cc(OC)c1OC (centres unmarked) [GSK1379761] | 16%
2 | Cc1c(Cn2c(C)nn3c(=O)cc(N4CCO[C@H](C)C4)nc23)cccc1C(F)(F)F [GSK2373690] | 59%
3 | COc1ccc(-n2cnc3c(N)ncnc32)cc1 [SKF-97236] | 27%
4 | Nc1nc(-c2ccccc2F)c(-c2ccnc3ccccc23)s1 [GW560459] | 0%
5 | O=C(Nc1n[nH]c2cc(-c3ccccc3F)ccc12)C1CC1 [SB-733371] | 0%
6 | Cc1nnc(-c2ccc3ncn(-c4ccc(S(C)=O)cc4)c3c2)o1 (centres unmarked) | 15%
7 | CCn1c(-c2ccoc2)nc2cnccc21 [SB-733887] | 0%
8 | CCC(=O)c1c(-c2ccccc2)c2cc(Cl)ccc2c(=O)n1Cc1cc(S(C)(=O)=O)n(CC(F)F)n1 | 0%
9 | FC(F)(F)c1ccc(-c2ncn(CCCN3CCOCC3)c2-c2ccncc2)cc1 [SB-217780] | 13%
10 | COc1ccc(CNC(=O)NC2CCN(c3ccnc(Nc4ccc(F)cc4)n3)C2)cc1 (centres unmarked) [GSK1379706] | 33%
11 | COc1cc2ncn(-c3cc(OCc4ccncc4Br)c(C(N)=O)s3)c2cc1OC [GW854278] | 58%
12 | COC(=O)c1c(-c2ccccc2)c2cc(C)ccc2c(=O)n1Cc1ccccc1 | 0%
13 | COc1ccc(-c2coc3ccc(-c4nnc(SCc5cccc(C#N)c5)o4)cc23)cc1 | 0%
14 | Cc1ccc(-c2ccc3c(ccc4sc5c(c43)NC[C@@H](C)N=C5N(C)C)n2)cn1 | 0%

— publication PMC5540273 (PLoS ONE, 2017)
